A short description of assay [1]: qHTS for differential inhibitors of proliferation of Plasmodium falciparum line W2 (AID 1883).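 Further: parasites grown with compound for 72 h before lysis and staining.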 Further: potency means the concentration at half of the fitted maximal effect. The note with it: Potency: Plasmodium falciparum W2 proliferation inhibition. On the technique in general: qHTS replaces the single test concentration by a dilution series.
Assay [2] can be described thus: qHTS for differential inhibitors of proliferation of Plasmodium falciparum line HB3 (AID 1886).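 Further: parasites grown with compound for 72 h before SYBR Green readout.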 Further: potency means the concentration at half of the fitted maximal effect. The note with it: Potency: Plasmodium falciparum HB3 proliferation inhibition.
The target of assay [3] is Ferritin light chain (Equus caballus) (UniProt P02791). Briefly: qHTS Validation Assay for Identification of Novel General Anesthetics (AID 2323). Further: series mostly up to about 77 µM. In a few lines:
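Normalized fluorescence response, scaled between free 1-AMA and 1-AMA/apoferritin complex, fitted to a four-parameter Hill equation for concentration-effect values. Binding mix: 10 uM horse-spleen apoferritin, 50% saturated 1-AMA in PBS; read 380/535 nm after 10 min.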

The target of assay [4] is ATP-dependent DNA helicase Q1 (Homo sapiens) (UniProt P46063). Briefly: qHTS Validation Assay for Inhibitors of RecQ-Like Dna Helicase 1 (RECQ1) (AID 2353). In a few lines:
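50 nM RECQ1T1 preincubated 15 min with compound in Tris pH 8.0 buffer with MgCl2, DTT, Tween-20 and 2.5 ug/ml poly(dI-dC); started with 200 nM TAMRA/BHQ-2 forked duplex and 2 mM ATP. Unwinding read as fluorescence (525/598 nm), two reads 2 h apart.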

Assay [5] is described as follows: Cytometric Cell-Based qHTS for Inhibitors of the mTORC1 Signaling Pathway in MEF (Tsc2-/-, p53-/-) Cells (AID 2660).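 Further: percent of cells above a phospho-rpS6 to PI ratio cutoff in each well; series mostly up to about 38 µM.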 The method, boiled down:
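Cells are plated, treated with compound for 24 hrs at 37 degree Celsius, then fixed, blocked and immunostained for phospho-rpS6 Ser235/236. Propidium iodide counterstain follows. Per-well % positive cells is derived from the PI-normalized phospho-S6 signal.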

A short description of assay [6]: High Content Imaging Cell-Based qHTS for Inhibitors of the mTORC1 Signaling Pathway in MEF (Tsc2-/-, p53-/-) Cells (AID 2666).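 Further: percent of cells scored positive for phospho-rpS6 Ser235/236 immunostaining by imaging.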 In a few lines: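 Read-out: % positive cells per well, with thresholds from highest- and lowest-signal wells, based on phospho-rpS6 (Ser235/236) intensity normalized to Hoechst nuclear stain. Cells: Tsc2-/-, p53-/- MEFs carrying empty vector; compound 24 hrs, 37 degree Celsius.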

The nature of assay [7]: High Content Imaging Cell-Based qHTS for Inhibitors of the mTORC1 Signaling Pathway in MEF Cells (AID 2667). Further: potency means the concentration at half of the fitted maximal effect. The method, boiled down: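 MEF (Tsc2-/-, p53-/-, WT Tsc2 re-expressed); cpd 24 h, 37 °C; PFA fix; Alexa-488 anti-p-rpS6 Ser235/236, PI, Hoechst; IN Cell imaging; Hoechst/Alexa-488 intensity ratio; % active cells, thresholds set from rapamycin and DMSO wells.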
The nature of assay [8]: Cytometry Cell-Based qHTS for Inhibitors of the mTORC1 Signaling Pathway in MEF cells (AID 2668).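 Further: Tsc2-/- p53-/- mouse embryonic fibroblasts stably re-expressing wild-type Tsc2; percent cells positive for phospho-rpS6 Ser235/236 relative to propidium iodide stain; series mostly up to about 38 µM.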 In a few lines:
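In MEFs grown in DMEM + 10% FBS, a 24 hrs compound exposure preceded imaging of phospho-rpS6 Ser235/236 by laser-scanning cytometry.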

Assay [9] can be described thus: Validation screen for small molecules that induce DNA re-replication in MCF 10A normal breast cells (AID 463097). Further: nearly all actives have a fitted effect of over 60% in size. Further: potency means the concentration at half of the fitted maximal effect. In a few lines:
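Following 48 hr compound incubation (37 C, 5% CO2), MCF 10A cells receive Hoechst for 40 min at 37 C. Nuclei are then scanned (excitation 405 nm, emission 500-530 nm) for total fluorescence intensity.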

For assay [10], the target named is Ubiquitin carboxyl-terminal hydrolase 2 (Homo sapiens) (UniProt O75604). Briefly: qHTS Validation Assay for Inhibitors of Ubiquitin-specific Protease USP2a Using CHOP2 as the Reporter (AID 463106). The method, boiled down:
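USP2 core (10nM final) was preincubated with compound for 30min at RT in 20mM Tris-HCl pH 8.0, 2mM CaCl2, 2mM beta-mercaptoethanol, 0.05% CHAPS. Ub-CHOP2 and reporter substrate (25nM each) were added, and fluorescence (Ex 485/Em 531nm) was read after 60min.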

For assay [11], the target named is DNA polymerase III PolC-type (Bacillus subtilis (strain 168)) (UniProt P13267). Description: qHTS Validation Assay for the Inhibitors of DNA Replication in Gram-Positive Bacteria (AID 485295).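 Further: reconstituted holoenzyme with PolC plus beta clamp SSB and primase; PicoGreen fluorescence of double-stranded DNA made on primed circular M13 template; series mostly up to about 57 µM.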 In a few lines:
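Inhibition of DNA synthesis by the reconstituted PolC holoenzyme, monitored through PicoGreen staining of dsDNA formed from ssM13Gori, dNTPs and NTPs, with compound preincubation and room-temperature reaction.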

Assay [12] addresses Tumor susceptibility gene 101 protein (Homo sapiens) (UniProt Q99816). Description: qHTS Validation Assay for Iinhibitors of HIV-1 Budding by Blocking the Interaction of PTAP/TSG101 (AID 485342; calls by dose curve). In a few lines:
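Compound wells held the Tsg101 binding domain (10 uM) and a FITC-conjugated PTAP peptide (50 nM) in buffer at pH 7.5 containing 0.15 M NaCl and 0.01% Tween 20; polarization was recorded after 20 min, r.t.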

Assay [13] concerns the target Beta-2 adrenergic receptor (Homo sapiens) (UniProt P07550). Briefly: qHTS validation assay of beta-arrestin-biased ligands of beta2-adrenergic receptor (AID 485366). The method, boiled down:
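Values derive from curve-fitted %Activity of a luminescent beta-arrestin recruitment reporter; compounds tested up to 46 microM on Tango cells for 18 hr at 37 degrees C, 5% CO2.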

Assay [14] can be described thus: qHTS Validation Assay to Find Inhibitors of Chronic Active B-Cell Receptor Signaling (AID 485345; active means well fitted curve in the direction sought with a large enough effect in the main read-out, with a control signal flat, not every such curve was filed as active). The method, boiled down: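 TMD8 ABC-DLBCL cells with dox-inducible green luciferase–IκBα fusion and red native luciferase; compounds 46 uM–3 nM, 4 h at 37C with doxycycline in 0.5% FBS IMDM. Green/red ratio normalized to basal and 10 uM MG-132.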
A short description of assay [15]: qHTS Assay for Modulators of Human Peripheral Myelin Protein 22 (PMP22) Expression/Activity (AID 1967; active means well fitted curve in the direction sought with a large enough effect in the signal ratio; the % refers to the signal ratio). The method, boiled down:
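Engineered MSC80 cells, Pmp22-promoter green and EF-alpha red luciferase reporters; 24h compound treatment at 37 °C. Concentration-response fits on green, red and ratio signals, each overlap-corrected, with %Activity normalized to untreated wells.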

Records with an inconclusive call do not appear. The source made the active and inactive calls. Unless noted, the call rests on the fitted dose curve; in most records, active means well fitted curve in the direction sought with a large enough effect; inconclusive means small, poorly fitted or top-dose-only effect, or another doubt; inactive means no such curve, though single readings can be large; an effect the other way counts as inactive or inconclusive.

Chain of DNA polymerase III PolC-type (Bacillus subtilis (strain 168)) (P13267 whole entry, looked up): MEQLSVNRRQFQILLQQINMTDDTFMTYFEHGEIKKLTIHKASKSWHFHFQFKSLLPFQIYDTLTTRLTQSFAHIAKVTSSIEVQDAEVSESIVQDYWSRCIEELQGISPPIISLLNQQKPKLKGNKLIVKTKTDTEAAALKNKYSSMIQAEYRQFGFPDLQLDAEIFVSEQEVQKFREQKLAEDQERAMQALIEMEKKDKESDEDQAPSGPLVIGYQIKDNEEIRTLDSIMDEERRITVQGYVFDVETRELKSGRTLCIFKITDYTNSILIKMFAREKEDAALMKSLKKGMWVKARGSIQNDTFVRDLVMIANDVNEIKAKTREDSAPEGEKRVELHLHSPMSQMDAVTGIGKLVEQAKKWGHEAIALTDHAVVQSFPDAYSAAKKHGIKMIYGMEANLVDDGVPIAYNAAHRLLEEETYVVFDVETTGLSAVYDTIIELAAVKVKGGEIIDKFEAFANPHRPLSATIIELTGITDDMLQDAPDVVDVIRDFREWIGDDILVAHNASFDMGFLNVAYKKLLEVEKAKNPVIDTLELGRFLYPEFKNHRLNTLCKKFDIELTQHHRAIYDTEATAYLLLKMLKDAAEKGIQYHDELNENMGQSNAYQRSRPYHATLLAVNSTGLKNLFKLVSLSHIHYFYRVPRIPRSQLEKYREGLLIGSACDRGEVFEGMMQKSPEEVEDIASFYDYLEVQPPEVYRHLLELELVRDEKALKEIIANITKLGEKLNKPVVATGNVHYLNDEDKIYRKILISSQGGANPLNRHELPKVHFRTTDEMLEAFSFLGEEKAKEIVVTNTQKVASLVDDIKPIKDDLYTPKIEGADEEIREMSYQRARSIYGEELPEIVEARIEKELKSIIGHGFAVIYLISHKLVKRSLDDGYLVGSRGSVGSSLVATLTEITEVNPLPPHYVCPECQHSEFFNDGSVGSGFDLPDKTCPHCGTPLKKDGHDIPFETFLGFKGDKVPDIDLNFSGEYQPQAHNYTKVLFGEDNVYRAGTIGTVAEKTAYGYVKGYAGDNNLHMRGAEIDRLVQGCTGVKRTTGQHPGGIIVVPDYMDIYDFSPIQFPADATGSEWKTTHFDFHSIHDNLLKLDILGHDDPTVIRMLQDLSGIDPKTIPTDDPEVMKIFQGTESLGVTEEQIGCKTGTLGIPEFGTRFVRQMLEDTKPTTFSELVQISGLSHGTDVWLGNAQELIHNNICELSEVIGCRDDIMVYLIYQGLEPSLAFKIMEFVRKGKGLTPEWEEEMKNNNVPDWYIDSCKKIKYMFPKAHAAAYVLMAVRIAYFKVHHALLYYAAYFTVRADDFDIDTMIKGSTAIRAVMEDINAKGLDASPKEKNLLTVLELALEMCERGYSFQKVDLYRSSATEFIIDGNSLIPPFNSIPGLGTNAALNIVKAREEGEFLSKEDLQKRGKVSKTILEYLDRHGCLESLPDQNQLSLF
Chain of ATP-dependent DNA helicase Q1 (Homo sapiens) (P46063 whole entry, looked up): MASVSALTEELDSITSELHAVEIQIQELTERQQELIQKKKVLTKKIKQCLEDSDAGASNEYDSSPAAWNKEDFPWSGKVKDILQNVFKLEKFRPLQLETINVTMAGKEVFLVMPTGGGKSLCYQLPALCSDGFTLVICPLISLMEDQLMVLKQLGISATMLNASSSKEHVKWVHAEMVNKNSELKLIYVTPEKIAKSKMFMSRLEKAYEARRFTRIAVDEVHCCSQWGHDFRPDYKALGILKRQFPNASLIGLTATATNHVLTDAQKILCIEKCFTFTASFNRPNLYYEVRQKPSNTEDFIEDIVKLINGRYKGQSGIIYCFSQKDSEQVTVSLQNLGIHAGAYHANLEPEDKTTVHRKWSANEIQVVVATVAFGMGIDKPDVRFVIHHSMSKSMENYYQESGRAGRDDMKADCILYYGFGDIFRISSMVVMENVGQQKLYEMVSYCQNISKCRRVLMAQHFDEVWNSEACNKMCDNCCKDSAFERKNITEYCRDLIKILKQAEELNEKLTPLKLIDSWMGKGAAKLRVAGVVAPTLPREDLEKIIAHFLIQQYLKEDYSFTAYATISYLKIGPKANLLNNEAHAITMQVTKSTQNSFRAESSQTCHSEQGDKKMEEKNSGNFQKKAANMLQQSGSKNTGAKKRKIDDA
Chain of Beta-2 adrenergic receptor (Homo sapiens) (P07550 whole entry, looked up): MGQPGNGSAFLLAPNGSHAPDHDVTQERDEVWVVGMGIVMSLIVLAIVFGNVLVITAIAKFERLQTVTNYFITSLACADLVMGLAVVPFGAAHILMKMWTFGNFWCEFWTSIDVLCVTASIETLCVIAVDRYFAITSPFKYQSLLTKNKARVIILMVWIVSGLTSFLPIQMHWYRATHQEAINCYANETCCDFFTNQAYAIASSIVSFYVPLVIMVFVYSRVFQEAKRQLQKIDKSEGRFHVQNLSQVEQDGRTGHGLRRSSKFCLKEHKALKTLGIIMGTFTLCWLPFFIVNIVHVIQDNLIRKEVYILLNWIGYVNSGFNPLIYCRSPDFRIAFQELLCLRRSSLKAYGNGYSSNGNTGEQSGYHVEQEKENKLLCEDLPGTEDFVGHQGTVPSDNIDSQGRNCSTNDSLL
Chain of Ubiquitin carboxyl-terminal hydrolase 2 (Homo sapiens) (O75604 whole entry, looked up): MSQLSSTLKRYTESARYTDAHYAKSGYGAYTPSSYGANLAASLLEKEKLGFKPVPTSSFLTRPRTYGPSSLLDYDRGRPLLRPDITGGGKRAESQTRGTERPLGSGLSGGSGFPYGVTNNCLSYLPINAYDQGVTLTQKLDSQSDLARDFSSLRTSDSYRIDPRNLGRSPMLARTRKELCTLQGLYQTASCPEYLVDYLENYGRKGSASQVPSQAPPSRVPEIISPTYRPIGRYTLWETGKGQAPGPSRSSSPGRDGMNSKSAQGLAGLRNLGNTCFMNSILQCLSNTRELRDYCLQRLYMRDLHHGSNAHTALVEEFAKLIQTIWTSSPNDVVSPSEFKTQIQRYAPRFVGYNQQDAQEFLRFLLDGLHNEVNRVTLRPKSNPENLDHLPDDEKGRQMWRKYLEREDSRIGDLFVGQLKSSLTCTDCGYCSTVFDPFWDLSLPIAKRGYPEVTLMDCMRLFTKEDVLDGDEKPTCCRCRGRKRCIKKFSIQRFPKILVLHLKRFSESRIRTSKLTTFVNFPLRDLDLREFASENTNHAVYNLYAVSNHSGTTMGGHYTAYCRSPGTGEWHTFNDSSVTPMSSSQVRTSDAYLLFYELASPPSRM
Chain of Ferritin light chain (Equus caballus) (P02791 2-175 limits assumed): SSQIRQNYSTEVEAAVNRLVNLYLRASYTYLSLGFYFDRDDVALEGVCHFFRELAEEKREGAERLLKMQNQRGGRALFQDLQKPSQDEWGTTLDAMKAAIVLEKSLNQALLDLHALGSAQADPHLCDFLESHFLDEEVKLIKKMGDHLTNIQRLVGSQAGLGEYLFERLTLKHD
Chain of Tumor susceptibility gene 101 protein (Homo sapiens) (Q99816 whole entry, looked up, the tested form may be a part): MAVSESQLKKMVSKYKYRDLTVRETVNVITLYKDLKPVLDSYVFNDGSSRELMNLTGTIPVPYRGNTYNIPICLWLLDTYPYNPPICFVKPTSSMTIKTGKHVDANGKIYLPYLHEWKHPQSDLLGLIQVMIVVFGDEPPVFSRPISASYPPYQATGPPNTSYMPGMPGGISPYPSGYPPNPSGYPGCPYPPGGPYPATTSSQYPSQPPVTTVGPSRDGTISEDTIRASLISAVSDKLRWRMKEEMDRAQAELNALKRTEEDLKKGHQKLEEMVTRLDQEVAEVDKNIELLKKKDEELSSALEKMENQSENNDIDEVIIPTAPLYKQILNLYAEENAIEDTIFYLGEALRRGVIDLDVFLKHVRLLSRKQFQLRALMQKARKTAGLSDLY

On to `CCCCC[C@H](CC(=O)NO)C(=O)N[C@H](C(=O)N1CCC[C@H]1CO)C(C)C`, for which the results for the Potency in [1] and in [2] were 2.51 µM (active) and 2.82 µM (active), respectively. Besides, the Potency entry in assay [3], in assay [4], in [6], in assay [7], in assay [8] and in assay [9] was “inactive” each time. Also, the Potency result in assay [10] and in [11] was “inactive” throughout. Besides, the result in assay [5], in [12] and in assay [13] was inactive.

Regarding `NC1C=CC=C(C(=O)O)C1` (stereo not given), the Potency result in [1], in assay [2], in assay [3], in [4], in [6] and in assay [7] was “inactive” each time. Further, the Potency result in assay [8], in assay [9], in assay [10] and in assay [11] was “inactive” throughout. Further, the compound was called inactive in [5], in assay [12], in assay [14] and in assay [13].

For the compound `CC1=C(C(=O)O)N2C(=O)[C@@H](NC(=O)C(N)C3=CCC=CC3)[C@H]2SC1` (stereo not given in full), the Potency result in assay [1], in assay [2], in assay [3], in assay [4], in assay [6] and in assay [8] was “inactive” in each case. Besides, the Potency result in assay [9], in [10] and in assay [11] was “inactive” in each case. Also, the outcome in assay [5] and in [12] was inactive.

Regarding `O=C(O)C1=CCCN(CCON=C(c2ccccc2)c2ccccc2)C1`, the Potency in assay [1] is 5.62 µM (active). The Potency entry in assay [2], in [3], in [4], in assay [6], in [7] and in [8] was “inactive” each time. For the same compound, the Potency result in assay [9], in [10] and in assay [11] was “inactive” throughout. Besides, the result in assay [5], in assay [12] and in assay [13] was inactive.

Regarding `N[C@H](C(=O)O)[C@H]1C[C@@H]1C(=O)O`, the Potency entry in [1], in assay [2], in assay [3], in [4], in assay [6] and in [7] was “inactive” throughout. Also, the Potency result in assay [8], in assay [9], in assay [10] and in assay [11] was “inactive” each time. The call in [5], in [12], in assay [14] and in assay [13] was inactive.

For `Cn1c(=O)c2c(nc(/C=C/c3cccc(Cl)c3)n2C)n(C)c1=O`, the Potency in [1] is 11.2 µM (active); in assay [2], 12.6 µM (active). The Potency entry in assay [3], in assay [4], in assay [6], in assay [9], in [10] and in assay [11] was “inactive” throughout. In addition, the call in assay [5], in [12] and in assay [13] was inactive.

`O=[N+]([O-])c1cccc2cn[nH]c12`: the Potency result in assay [1], in assay [2], in assay [3], in [4], in assay [6] and in assay [7] was “inactive” throughout. For the same compound, the Potency entry in assay [8], in [9], in [10] and in assay [11] was “inactive” in each case. Moreover, the result in assay [15], in assay [12], in [14] and in assay [13] was inactive.

Regarding `O=C(N[C@@H](Cc1ccccc1)C(=O)CCl)OCc1ccccc1`, the Potency was 8.91 µM (active) in [1], 14.1 µM (active) in [2], 5.21 µM (active) in [7] and 2.82 µM (active) in assay [9]. The Potency result in assay [3], in assay [4], in assay [10] and in assay [11] was “inactive” each time. In addition, the compound was called inactive in [12] and in assay [13].
